High-throughput results as filed in PubChem.
POLH inh: DNA polymerase eta (human) inhibition. 1.2% of 390,000 active. Potency, µM (doses to about 114 µM), for inactives: at the highest dose activity change, negative = inhibition, actives largely listed as inhibitors. Q9Y253. recombinant Pol eta, fluorescent DNA replication assay. AID 588591; also: % is scaled to controls: 0 for no effect and ±100 for the full control effect
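Fluorescent replication assay: 50 nM final substrate added after a 15 min room-temperature compound preincubation with 10 nM enzyme. Signal taken at 0 min and again at 10 min.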
Pol kappa inh: blocks human DNA polymerase kappa activity; Q9UBT6; purified Pol kappa, fluorescent DNA synthesis assay, 10 min; Potency, µM (highest dose often 107 µM), inactives show at the top dose activity, negative = inhibition, hits mostly inhibitors; 0.53% of 400,000 active; AID 588579; also: % is scaled to controls: 0 for no effect and ±100 for the full control effect
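Readout: fluorescence, taken kinetically at 0 and 10 min. Conditions: 10 nM Pol kappa, 15 min RT compound preincubation, 50 nM substrate final. Controls: enzyme-free buffer wells.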
L3MBTL1 block: blocks human L3MBTL1; AlphaScreen L3MBTL1–H3K9me1 peptide binding; 0.66% of 230,000 active; Potency, µM (highest dose often 57.1 µM), for inactives: at the top dose activity, negative = inhibition, hits mostly inhibitors; also: % is scaled to controls: 0 for no effect and ±100 for the full control effect; nearly all actives have a fitted effect of over 60% in size
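L3MBTL1 (50 nM) pre-complexed 30 min with biotinylated H3(1-15)K9me1 peptide (75 nM), then compounds added for 30 min at room temperature; AlphaScreen streptavidin donor/nickel chelate acceptor beads (10 ug/mL final) read after 30 min dark incubation.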
POLI inh: blocks human DNA polymerase iota activity; Q9UNA4; Pol iota fluorescent replication assay, 10 min; Potency, µM (series often up to 115 µM), for inactives: top-dose activity, negative = inhibition, most hits filed as inhibitors; 1% of 390,000 active
Target sequence (Q9UNA4 whole entry, looked up): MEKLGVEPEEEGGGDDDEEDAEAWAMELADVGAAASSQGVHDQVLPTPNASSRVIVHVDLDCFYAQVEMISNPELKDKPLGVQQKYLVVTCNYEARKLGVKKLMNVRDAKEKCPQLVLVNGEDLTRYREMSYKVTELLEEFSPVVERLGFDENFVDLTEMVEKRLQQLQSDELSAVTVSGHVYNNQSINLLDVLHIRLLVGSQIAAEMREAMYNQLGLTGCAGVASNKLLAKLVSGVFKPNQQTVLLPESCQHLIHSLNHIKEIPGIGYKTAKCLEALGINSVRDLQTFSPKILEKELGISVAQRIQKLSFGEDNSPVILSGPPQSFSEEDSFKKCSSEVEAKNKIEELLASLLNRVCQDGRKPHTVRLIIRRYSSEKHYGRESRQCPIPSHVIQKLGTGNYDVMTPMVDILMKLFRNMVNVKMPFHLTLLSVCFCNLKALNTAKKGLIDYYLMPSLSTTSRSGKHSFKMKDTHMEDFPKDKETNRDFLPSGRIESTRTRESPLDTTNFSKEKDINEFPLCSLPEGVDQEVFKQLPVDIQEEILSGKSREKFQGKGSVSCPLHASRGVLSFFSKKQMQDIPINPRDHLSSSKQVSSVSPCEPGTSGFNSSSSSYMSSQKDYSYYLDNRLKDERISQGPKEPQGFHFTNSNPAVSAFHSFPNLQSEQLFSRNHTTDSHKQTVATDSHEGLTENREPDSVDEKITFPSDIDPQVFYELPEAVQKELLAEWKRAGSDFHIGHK
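Pol iota at 10 nM preincubated 15 min with compounds at room temperature; reaction started with fluorescent substrate, 50 nM final. Fluorescence read kinetically at 0 and 10 min; buffer-only wells as negative control.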
Pol beta inh: inhibitors of human DNA polymerase beta; P06746; Pol beta primer extension/strand displacement, fluorescence kinetic; Potency, µM (titrated, usually from 114 µM), for inactives: top-dose activity change, negative = inhibition, most hits filed as inhibitors; 1.3% of 340,000 active; also: % is scaled to controls: 0 for no effect and ±100 for the full control effect
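10 nM enzyme + cpd, 15 min RT; start with substrate 50 nM final; read 0 min and after 10 min RT. Corrected, normalized data; 4-parameter Hill curve fit.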
Active calls of the source: *; ? = inconclusive; / = no result shown; [ ] = another dose, or the depositor's remark. Most compounds without a hit are left out; they make up all but 2.4% or so of the library. Calls follow the shape of the dose curve; as a rule, active = well fitted curve in the direction sought with a large enough effect; inconclusive = small, poorly fitted or top-dose-only effect, or another doubt; inactive = no such curve, though single readings can be large; an effect the other way counts as inactive or inconclusive. Potency is read from the fitted curve at half-maximal effect.

SMILES	POLH inh	Pol kappa inh	L3MBTL1 block	POLI inh	Pol beta inh
COc1ccc(S(=O)(=O)Nc2ccc(F)cc2)cc1N(C)S(=O)(=O)c1ccc(Cl)cc1	-14.4%	-15.5%	-2.9%	89.1µM*	-0.6%
COc1ccc(-c2coc3cc(O)ccc3c2=O)c(O)c1O	/	1.78µM*	/	/	/
CN(C)c1ccc(CC2C(=O)Nc3ccccc32)cc1 (configuration not stated)	-18.8%	-12.4%	?	25.1µM*	-4.7%
COc1ccc(CCN2C(=O)CC(C(N)=O)SC2=Nc2ccccc2)cc1 (configuration not stated)	?	-20.9%	-27.1%	79.4µM*	?
Cc1ccc2c(c1C)-c1c(ccc(C)c1C)C(=O)C2=O	22.4µM*	-6.0%	/	25.1µM*	/
C#CCOc1c(Br)cc(/C=C2/C(=O)ON=C2C)cc1OC	-3.1%	-4.3%	/	53.7%	-8.0%
O=C(C[n+]1cccc2cccc(O)c21)c1ccc(F)cc1	/	1.3%	/	39.5%	/
O=C(Cn1ncc2c3ccccc3n(Cc3cccc(Cl)c3)c2c1=O)NCCCc1ccccc1	-23.6%	?	/	?	28.2µM*
Cc1oc2c(c1C(=O)O)C(=O)c1ccccc1C2=O	-29.0%	-16.6%	?	?	3.2%
CCNc1ccc(Br)cc(C(=O)/C=C/c2ccc(Cl)cc2)c1=O	39.8µM*	?	-18.0%	?	28.2µM*
CCOC(=O)C1=C(C)NC(=S)NC1c1ccco1 (configuration not stated)	?	?	-19.1%	22.4µM*	0.5%
COc1ccc(NS(=O)(=O)c2cccc(C(=O)NN=Cc3cc(Br)c(O)c(Br)c3)c2)cc1	44.7µM*	?	-15.1%	15.8µM*	/
CN1CCN(c2cc(N3CCN(C(=O)c4ccco4)CC3)c3c4c(onc24)-c2ccccc2C3=O)CC1	?	-44.6%	/	?	-11.9%
O=C(Cn1c(=O)n(Cc2ccco2)c(=O)c2c3c(sc21)CCCC3)Nc1ccccc1	-13.6%	-8.1%	-10.0%	?	2.4%
Cc1nc2sc3c(c2c(=O)[nH]1)CCC3	-14.0%	-17.1%	/	47.5%	7.7%
CCOc1ccc(CCNC(=O)c2nc(-c3cccc(F)c3)n3c2CCCCC3)cc1OCC	-20.6%	89.1µM*	/	?	3.9%
COc1ccc(C)cc1NC(=O)CN(c1cc(C(F)(F)F)ccc1Cl)S(C)(=O)=O	-10.4%	-4.2%	/	-8.0%	18.4%
CN(C)S(=O)(=O)c1cccc(C(=O)OCC(=O)Nc2sccc2C(N)=O)c1	20µM*	?	-2.7%	?	8.6%
CN(Cc1ccccc1)C(=O)c1ccco1	-16.4%	5.4%	-14.1%	38.0%	2.0%
CS(=O)(=O)c1ccc(S(=O)CC(=O)OCc2ccccc2)c([N+](=O)[O-])c1 (configuration not stated)	-3.8%	-5.0%	-7.3%	20µM*	5.9%
COC(=O)c1c(NC(=O)c2nc3ccccc3s2)sc2c1CCN(C(C)=O)C2	-6.1%	7.5%	/	51.9%	7.7%
O=c1cc(-c2ccccc2O)oc2cc(O)cc(O)c12	/	-4.3%[19.4 µM]	/	/	/
CCOC(=O)Cc1cc(=O)n2[nH]c(-c3ccccc3)c(-c3ccccc3)c2n1	79.4µM*	79.4µM*	7.3%[11.4 µM]	?	14.1µM*
COc1ccc(CCn2c(C3CCCCC3)nc3c(c(=O)c4ccccc4n3C)c2=O)cc1	-5.0%	2.9%	/	14.7%	?
CCOC(=O)c1c(-c2ccccc2)csc1NC(=O)/C(C#N)=C\c1ccc(O)c(OC)c1	?	-22.9%	/	?	/
SMILES	POLH inh	Pol kappa inh	L3MBTL1 block	POLI inh	Pol beta inh
COc1ccc(C(=O)COC(=O)c2ccc(Cl)nc2)c(OC)c1	?	-25.7%	?	39.8µM*	/
Cc1ccccc1C(=O)N1c2ncnn2C2(CCCCC2)[C@@H]2CCCC[C@@H]21	-19.0%	-3.3%	/	-1.1%	-11.9%
O=C(CN1CCN(Cc2ccc(F)cc2)C1=O)NCc1ccc(F)cc1	-9.6%	-4.5%[60.1 µM]	/	7.8%	0.8%
C=CC(C)(C)c1[nH]c2ccccc2c1C1=C(O)C(=O)C(c2c[nH]c3c(CC=C(C)C)cccc23)=C(O)C1=O	/	1.41µM*	/	/	/
CCN(CC)/[N+]([O-])=N/OCOC(=O)C(C)c1ccc(CC(C)C)cc1 (configuration not stated)	/	-15.6%	/	31.1%	/
Cc1cc(C)nc(NS(=O)(=O)c2ccc(NC(=O)c3ccccc3O)cc2)n1	-13.0%	-16.8%	/	17.4%	17.1%
